# From PubChem BioAssay (EPA / NIEHS)
# Active and inactive are the calls of the source. How the source made its calls: active means hit-call score of the fitted dose curve at least 0.9, where 1 is the maximum; inactive means score below 0.9.
# Experiment: BSK_3C_uPAR: BioMAP Diversity Plus: 3C Assay for Urokinase-type plasminogen activator receptor (uPAR) Biomarker Activity (AID 2282998)
# Settings: BioMAP 3C HUVEC, uPAR biomarker ELISA; actives raise or lower the signal
# Experimental: BSK_3C is a cell-based, multiplexed-readout assay that uses umbilical vein endothelium, a human vascular primary cell, with measurements taken at 24 hours after chemical dosing in a 96-well plate.BSK_3CAR is an assay component measured in the BSK_3C assay. It measures uPAR antibody related to regulation of gene expression using ELISA technology.Data from the assay component BSK_3CAR was analyzed into 1 assay endpoint. This assay endpoint, BSK_3CAR, was analyzed with bidirectional fitting relative to DMSO as the negative control and baseline of activity. Using a type of binding reporter, gain or loss-of-signal activity can be used to understand changes in the signaling as they relate to the gene PLAUR. Furthermore, this assay endpoint can be referred to as a primary readout, because this assay has produced multiple assay endpoints where this one serves a signaling function. To generalize the intended target to other relatable targets, this assay endpoint is annotated to the cytokine intended target family, where the subfamily is plasmogen activator.
# The levels of cell surface (or secreted, indicated by the prefix "s") biomarker endpoints were measured by ELISA. Overt cytotoxicity to cells in confluent adherent cultures (all systems other than the BT system) was assessed by measuring total protein levels using sulforhodamine B (SRB) staining in parallel cultures at the time of biomarker measurements, indicated as SRB endpoints. For proliferation assays for adherent cell types, individual cell types are cultured at sub-confluence and relative cell numbers quantified by SRB staining at time points optimized for each system (48 h: 3C and CASM3C systems; 72 h: BT and HDF3CGF systems; 96 h: SAg system). SRB was performed by staining cells with 0.1% SRB after fixation with 10% TCA and reading wells at 560 nm.Viability and proliferation of PBMC (T cells) was quantified by Alamar Blue reduction for the SAg and BT systems. For PBMC viability (referred to as PBMC Cytotoxicity within the assay endpoint names), cells were plated (75,000/well in a 96-well plate) and then chemical samples added for 1 h before addition of activators, SEB and TSST-1 (20 ng/mL final concentration each). Cells were incubated for 90 h. Then, Alamar Blue (20 uL/well) (Invitrogen, Cat DAL1100) was added for 6 h, and the plates were read with a fluorescence microplate reader at 546/580 nm (excitation/emission). For PBMC proliferation, cells were plated and activated as above but incubated for only 16 h prior to addition of Alamar Blue. Plates were read after 6 h.
SMILES,AC50,outcome
ClC1=C(Cl)C2(Cl)C3C(Cl)C(Cl)CC3C1(Cl)C2(Cl)Cl (stereo not given),35.8 µM (active),
Nc1cc2c3c(c1)C(c1ccccc1)=N[C@@H](NC(=O)c1cccnc1)C(=O)N3CC2,,inactive
Nc1ccc2ccccc2c1,,inactive
O=C(O)C1C(C(=O)O)C2(Cl)C(Cl)=C(Cl)C1(Cl)C2(Cl)Cl (stereo not given),,inactive
C=CC(=O)OCC(F)(F)C(F)F,,inactive
CC(C)Nc1ccc(Nc2ccccc2)cc1,13.2 µM (active),
CCCCC(CC)COC(=O)c1c(Br)c(Br)c(Br)c(Br)c1C(=O)OCC(CC)CCCC (stereo not given),,inactive
O=P(Oc1ccccc1)(Oc1ccccc1)Oc1ccccc1,32.2 µM (active),
CCC1(c2ccccc2)C(=O)N=C(O)NC1=O (stereo not given),,inactive
CC(Cc1ccc(OCC(=O)O)cc1)NCC(O)c1csc(C(F)(F)F)n1 (stereo not given),,inactive
O=c1ssc(Cl)c1Cl,6.09 µM (active),
O=C(O)C(F)(F)C(F)(F)C(=O)O,,inactive
COCCOCCO,,inactive
CC(C)(C)OOC(C)(C)C,,inactive
COC(=O)C(F)(F)C(F)(F)OC(F)(C(F)(F)F)C(F)(F)OC(F)=C(F)F (stereo not given),,inactive
CN(C)C(=O)Cl,,inactive
Cc1ccc(O)cc1C,,inactive
Cc1ccc(N)cc1N,,inactive
O=C(O)C(Cl)Cl,,inactive
Cc1ccc2c(c1N)C(=O)c1ccccc1C2=O,3.89 µM (active),

SMILES,AC50,outcome
CCOP(=S)(NC(C)C)Oc1ccccc1C(=O)OC(C)C (stereo not given),,inactive
CCCCN(CCCC)SN(C)C(=O)Oc1cccc2c1OC(C)(C)C2,32.3 µM (active),
c1nc[nH]n1,,inactive
NC(=O)C(F)(F)C(F)(F)F,,inactive
CCN(CC)c1ccccc1,,inactive
O=C(O)C=CC(F)(C(F)(F)F)C(F)(F)F,,inactive
CCCCOCCOP(=O)(OCCOCCCC)OCCOCCCC,,inactive
CCOP(=S)(OCC)SCS(=O)(=O)CC,,inactive
ClC(Cl)=C(c1ccc(Cl)cc1)c1ccccc1Cl,10.5 µM (active),
Cc1ccc([N+](=O)[O-])cc1C,,inactive
CCCCC(CC)COP(=O)(Oc1ccccc1)Oc1ccccc1 (stereo not given),12.1 µM (active),
FC(F)(F)C(F)(C(F)(F)F)C(F)(F)C(F)(F)CC1CO1 (stereo not given),,inactive
O=S1(=O)OCC2C(CO1)C1(Cl)C(Cl)=C(Cl)C2(Cl)C1(Cl)Cl (stereo not given),20 µM (active),
CCOP(=S)(S)OCC,,inactive
Nc1ccc([N+](=O)[O-])cc1Cl,,inactive
OCC(F)(F)OC(F)(F)C(F)(F)OC(F)(F)CO,,inactive
OCC1CO1 (stereo not given),,inactive
CCOS(=O)(=O)OCC,,inactive
CCOc1ccc(C(C)(C)COCc2cccc(Oc3ccccc3)c2)cc1,,inactive
ClC(Cl)(Cl)c1ccccc1,,inactive
